Laboratory results published in PubChem BioAssay (NCATS).
Inconclusive results are not listed. Where a call stands in place of a potency, no number is given. Unmarked numbers belong to inactive results. Active and inactive are the calls of the source. Calls come from the whole dose curve; as a rule, active = well fitted inhibition curve with a large enough effect; inconclusive = small, poorly fitted or top-dose-only effect; inactive = no such curve, though single readings can be large or run the other way.

Tests used:
[1] = test system: Zika virus NS2B-NS3 protease (unlinked complex); assay: Primary screen GU Rhodamine qHTS for Zika virus inhibitors: Unlinked NS2B-NS3 protease assay (AID 1347159); note: nearly all actives have a fitted effect of over 60% in size
Procedure, shortened: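 Percent inhibition came from the 15-min rise in Rhodamine110 fluorescence (1.5 microM substrate, ~15% conversion), normalized to no-inhibitor and no-enzyme wells and Hill-fitted. Unlinked protease, 25 nM, pH 8.0 Tris buffer; compounds up to 114 microM, 15-min preincubation.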

[2] = test system: Zika virus NS2B-NS3 protease (linked construct); assay: Primary screen NINDS Rhodamine qHTS for Zika virus inhibitors (AID 1347160); note: nearly all actives have a fitted effect of over 55% in size
Procedure, shortened: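 Rhodamine110-peptide cleavage (1.5 µM substrate) by 25 nM linked NS2B-NS3 enzyme at pH 8.0 (Tris, Tween 20), after 15 min RT preincubation with compounds; 15-min fluorescence change normalized to controls and Hill-fitted.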
Potency is the fitted concentration of half-maximal effect.

Structure (SMILES)	Potency [1]	Potency [2]	activity change, negative = inhibition [1]	outcome [2]
Cc1ncc(CCCN(C)C)cc1Nc1ncc2c(n1)-c1ccc(C(F)(F)F)cc1NC(=S)C2	inactive	inactive		
CNC(C)C(=O)NC(C(=O)N1CCCC1c1nc(C(=O)c2ccc(F)cc2)cs1)C1CCCCC1 (configuration not stated)	inactive	inactive		
C=CC(C)(C)c1[nH]c2cc3c(cc2c1CC1NC(=O)C2=CCCN2C1=O)C=CC(C)(C)O3 (configuration not stated)	inactive	inactive		
C=C1CCCC2(C)CC3(OC)OC(=O)C(C)=C3CC12 (configuration not stated)	inactive	inactive		
CC(/C=C/C1=CC2=CC(=O)C(C)(O)C(O)C2=CO1)=C\C(C)CCO (configuration not stated)	inactive	inactive		
C=CC(=O)Nc1cc(Nc2ncc(Cl)c(-c3c[nH]c4ccccc34)n2)c(OC)cc1N(C)CCN(C)C	inactive	inactive		
CC(C)(O)/C=C/C1=CC(=O)[C@@](C)(O)C[C@H]1O	inactive	inactive		
CC(C)C(C#N)O[C@@H]1O[C@H](CO[C@@H]2O[C@@H](C)[C@H](O)[C@@H](O)[C@H]2O)[C@@H](O)[C@H](O)[C@H]1O (some centres not stated)	inactive	inactive		
CC(=O)C1=C(C)N(c2cccc(C(F)(F)F)c2)C(=O)N[C@H]1c1ccc(C#N)nc1	inactive	inactive		
O=C(O)[C@@H]1C[C@H]2C[C@@H](CCc3nn[nH]n3)CC[C@H]2CN1	inactive	inactive		
CC1=C(CCC(C)CC(=O)O)[C@@]2(C)CCCC(C)(C)C2CC1=O (some centres not stated)	inactive	inactive		
CC1=C(C(=O)O)/C(=C\CO[C@@H]2O[C@H](CO)[C@@H](O)[C@H](O)[C@H]2O)C(OC(=O)/C=C\c2ccc(O)cc2)C1 (some centres not stated)	inactive	inactive		
C/C=C/C=C/C(O)=C1\C(O)=C(C)C(=O)[C@@]2(C)OC(=O)[C@@](C)(NC(=O)/C=C/C(=O)O)[C@@H]12	inactive	inactive		
Cc1cc(OCc2nc(-c3ccccc3Cl)cs2)ccc1OCC(=O)O	12.6 µM (active)	14.1 µM (active)		
CC1=CCC(C(C)(C)O[C@@H]2O[C@H](CO[C@@H]3O[C@@H](C)[C@H](O)[C@@H](O)[C@H]3O)[C@@H](O)[C@H](O)[C@H]2O)CC1 (some centres not stated)	inactive	inactive		
CS(=O)(=O)N1CCC(NC(=O)c2[nH]ncc2NC(=O)c2c(Cl)cccc2Cl)CC1	inactive	inactive		
CCNC(=O)Nc1ncc(-c2cc(-c3c(C)cc(OC)cc3C)nc(-c3cnccn3)n2)s1	inactive	inactive		
COc1cc(C)c(C(=O)O[C@H]2[C@@H](OC(C)=O)[C@H](n3ccc(=O)[nH]c3=O)O[C@@H]2CO)c(OC)c1	inactive	inactive		
COC(=O)C1=CO[C@@H](O[C@@H]2O[C@H](CO)[C@@H](O)[C@H](O)[C@H]2O)C2C1C(=O)C[C@H]2C (some centres not stated)	inactive	inactive		
COCCOc1ccc(N2CCN(CCn3ncc4c3nc(N)n3nc(-c5ccco5)nc43)CC2)cc1	inactive	inactive		
Cc1cc(O)c(-c2ccc([C@@H](C)CN(C)C)cc2)c2c1[nH]c(=O)c1sccc12	inactive	inactive		

Structure (SMILES)	Potency [1]	Potency [2]	activity change, negative = inhibition [1]	outcome [2]
CC1(C)CC[C@]2(C(=O)O)CC[C@]3(C)C(=CCC4[C@@]5(C)CC[C@H](O[C@@H]6O[C@H](CO)[C@@H](O)[C@H](O)[C@H]6O[C@@H]6O[C@H](CO)[C@@H](O)[C@H](O)[C@H]6O)[C@@](C)(CO)C5CC[C@]43C)[C@@H]2C1 (some centres not stated)	inactive	inactive		
CC(=O)OC12COC1CC(O)C1(C)C(=O)C(O)C3=C(C)C(OC(=O)C(O)C(NC(=O)OC(C)(C)C)c4ccccc4)CC(O)(C(OC(=O)c4ccccc4)C21)C3(C)C (configuration not stated)	inactive	inactive		
C[C@@H]([C@@H](O)c1ccc(O)cc1)N1CCC(O)(c2ccccc2)CC1	inactive	inactive		
CC(Nc1ncnc2nc[nH]c12)c1cc2cccc(Cl)c2c(=O)n1-c1ccccc1 (configuration not stated)	inactive	inactive		
CS(=O)(=O)NCC1CCC(Nc2nc3c(s2)CCSc2ccccc2-3)CC1 (configuration not stated)	inactive	inactive		
CC1(C)CC[C@]2(C(=O)O[C@@H]3O[C@H](CO[C@@H]4O[C@H](CO)[C@@H](O)[C@H](O)[C@H]4O[C@@H]4O[C@H](CO)[C@@H](O)[C@H](O)[C@H]4O)[C@@H](O)[C@H](O[C@@H]4O[C@H](CO)[C@@H](O)[C@H](O)[C@H]4O)[C@H]3O)CC[C@]3(C)C(=CCC4[C@@]5(C)CC[C@@H](O)[C@@](C)(C(=O)O[C@@H]6O[C@H](CO)[C@@H](O)[C@H](O)[C@H]6O)C5CC[C@]43C)[C@@H]2C1 (some centres not stated)			14.6% [at 19.1 µM]	inactive [at 10.7 µM]
CCC(Nc1ncnc2nc[nH]c12)c1nc2cccc(F)c2c(=O)n1-c1ccccc1 (configuration not stated)	inactive	inactive		
N#Cc1ccc(C(=O)N2CCC3(CC2)N=C(N)c2c(F)ccc(F)c2N3)cn1	inactive	inactive		
CC(C)S(=O)(=O)N[C@H]1CCOC[C@@H]1c1ccc(-c2ccc(C#N)s2)cc1	inactive	inactive		
O=C(CO)[C@@H](O)[C@H](O[C@@H]1O[C@H](CO)[C@H](O)[C@H](O)[C@H]1O)[C@H](O)CO	inactive	inactive		
COc1cc(/C=C/C=O)cc(OC)c1O[C@@H]1O[C@H](CO)[C@@H](O)[C@H](O)[C@H]1O	inactive	inactive		
CCC(C)C(=O)O[C@H]1CCC=C2C=C[C@H](C)[C@H](CC[C@@H](O)C[C@@H](O)CC(=O)O)[C@H]21 (some centres not stated)	inactive	inactive		
COc1ccc(N(C)c2nc(C)nc3ccccc23)cc1	inactive	inactive		
C=C(C(=O)OC)C1C(O)CC2(C)C(O)CCC(=O)C2C1O (configuration not stated)	inactive	inactive		
COc1c(C)c(OCC(O)C(C)(C)O)cc2c1COC2=O (configuration not stated)	inactive	inactive		
C[C@@H]1C(=O)O[C@H]2C[C@]34[C@H]5C[C@@H](C(C)(C)C)[C@]36[C@@H](OC(=O)[C@H]6O)O[C@]4(C(=O)O5)[C@]21O	inactive	inactive		
COc1ccc(/C=C\C(=O)O)c(O[C@@H]2O[C@H](CO)[C@@H](O)[C@H](O)[C@H]2O)c1	inactive	inactive		
Cc1ccccc1-n1c([C@H](C)Nc2nc(N)nc3nc[nH]c23)nc2cccc(C)c2c1=O	inactive	inactive		
CC1=C(COC2OC(CO)C(O)C(O)C2O)C(C(CO)C(=O)O)CC1 (configuration not stated)	inactive	inactive		
COC1=CC(=O)CC(C)C12Oc1cc(OC)cc(O)c1C2=O (configuration not stated)	inactive	inactive		
COc1c2c(c(C)c3c1C(=O)OC3)O[C@@]1(C)CC(O)C(C(C)(C)O)[C@](C)(CCC(=O)O)[C@H]1C2 (some centres not stated)	inactive	inactive		

Structure (SMILES)	Potency [1]	Potency [2]	activity change, negative = inhibition [1]	outcome [2]
CNCc1ccc(-c2cc(-c3nc(-c4ccc(S(=O)(=O)C(C)C)cc4)cnc3N)on2)cc1	inactive	inactive		
C[C@H](C/C=C/C(C)(C)O)[C@H]1CC[C@@]2(C)[C@@H]3[C@@H](O[C@@H]4O[C@H](CO)[C@@H](O)[C@H](O)[C@H]4O)C=C4C(CC[C@H](O)C4(C)C)[C@]3(C=O)CC[C@]12C (some centres not stated)	inactive	inactive		
COC(=O)C[C@H]1C(C)(C)[C@H](OC(=O)C(C)C)[C@@]2(O)C(=O)[C@]1(C)C1CC[C@]3(C)C(CC(=O)O[C@H]3c3ccoc3)[C@]13O[C@@H]32 (some centres not stated)	inactive	inactive		
O=C1C=CC(O)(/C=C/C(=O)OC[C@H]2O[C@@H](Oc3ccc(O)cc3)[C@H](O)[C@@H](O)[C@@H]2O)C=C1	inactive	inactive		
C/C=C/c1cc(OC)c2c(c1)[C@@H](C)[C@@H](c1ccc(O)c(OC)c1)O2	inactive	inactive		
C=C1C[C@]23C[C@H]1CC[C@H]2[C@@]12CC[C@H](O)[C@@](C)(C(=O)O1)[C@H]2[C@@H]3C(=O)O	inactive	inactive		
NC(=O)[C@H]1CCS[C@@H]2C[C@]3(CCCN3C(=O)Cc3ccc(NC(=O)COc4ccc(Cl)cc4Cl)cc3)C(=O)N12	inactive	inactive		
CC[C@H]1OC(=O)[C@](C)(F)C(=O)[C@H](C)[C@@H](O[C@@H]2O[C@H](C)C[C@H](N(C)C)[C@H]2O)[C@](C)(OC)C[C@@H](C)C(=O)[C@@H](C)[C@H]2N(CCCCn3cc(-c4cccc(N)c4)nn3)C(=O)O[C@]12C	inactive	inactive		
COc1cc(O)cc(C)c1C(=O)O[C@@H]1[C@H](O)[C@@H](CO)O[C@H]1n1ccc(=O)[nH]c1=O	inactive	inactive		
CC[C@@H](O)C[C@@H]1C(C)=C[C@@H]2CCCC[C@@H]2[C@@]1(C)C(=O)O	inactive	inactive		
CC(C)(O[C@@H]1O[C@H](CO)[C@@H](O)[C@H](O)[C@H]1O)C(OC(=O)/C=C\c1ccc(O)cc1)C(=O)OCc1ccc(O[C@@H]2O[C@H](CO)[C@@H](O)[C@H](O)[C@H]2O)cc1 (some centres not stated)	inactive	inactive		
COc1ccc(CNC(=O)c2sc3nc(C)cc(C)c3c2N)cc1	inactive	inactive		
CC(C)(O)C1CCC(C)(C2CCC3(C)C4CCC5C(C)(C(=O)OC6OC(CO)C(O)C(O)C6O)C(O)CC(O)C56CC46CCC23C)O1 (configuration not stated)	inactive	inactive		
O=C(O)C(O[C@@H]1O[C@H](CO[C@@H]2O[C@H](CO)[C@@H](O)[C@H](O)[C@H]2O)[C@@H](O)[C@H](O)[C@H]1O)c1ccccc1 (some centres not stated)	inactive	inactive		
OC[C@H]1O[C@@H](OC(CCCCc2ccc(O)cc2)CCc2ccc(O)cc2)[C@H](O)[C@@H](O)[C@@H]1O (some centres not stated)	inactive	inactive		
CNC(=O)c1ccccc1Nc1nc(Nc2ccc(N3CCNCC3)cc2)ncc1Cl	inactive	inactive		
NC(=O)C(CCC(F)(F)F)N(Cc1ccc(-c2ncon2)cc1F)S(=O)(=O)c1ccc(Cl)cc1 (configuration not stated)	inactive	inactive		
Cc1c(NC(=O)c2cc(C(N)=O)nc3cc(F)ccc23)c(C(F)(F)F)nn1Cc1ccc(C#N)cc1	inactive	inactive		
C[C@@H](Oc1cc(-n2cnc3ccc(OC4CCN(C)CC4)cc32)sc1C(N)=O)c1ccccc1C(F)(F)F	inactive	inactive		
